Measured values from the supplement of paper PMC4166925.
± gives the standard deviation of the averaged measurements. Over roughly 33,000 sequences, “E-score (dimensionless, -0.5 to 0.5)” has its median near -0.049; the highest 2% begin near 0.37. This is one part of a sample in which the highest values are shown more often than they occur.

Each sequence was assayed on T1, PmTbr T-box DNA-binding domain (GST fusion) (assay: PBM E-score of 8-mer (E-score (dimensionless, -0.5 to 0.5)); Tbr is Tbrain of the sea star Patiria miniata (Pm) or the sea urchin Strongylocentrotus purpuratus (Sp); higher = stronger binding preference). Conditions: the construct has about 5 more residues each side.
T1 sequence: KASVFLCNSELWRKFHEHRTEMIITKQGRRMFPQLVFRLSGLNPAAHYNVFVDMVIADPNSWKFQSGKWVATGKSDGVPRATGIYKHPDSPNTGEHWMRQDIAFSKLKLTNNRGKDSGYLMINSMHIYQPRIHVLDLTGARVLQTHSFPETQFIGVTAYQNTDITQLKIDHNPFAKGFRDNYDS
Protocol: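 Universal protein-binding microarray (Agilent AMADID 016060, 60-bp probes with a 35-bp variable region) incubated with 200 nM GST-fused Patiria miniata Tbr T-box DNA-binding domain (residues 272-466) in PBS pH 7.5. Scored for every ungapped 8-mer (given with its reverse complement) by the Universal PBM Analysis Suite as E-score (modified Wilcoxon-Mann-Whitney enrichment, range -0.5 to 0.5; >0.45 counts as bound) and Z-score of median probe intensity. Two replicate arrays (datasets 1 and 2).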

Sequence | PBM E-score of 8-mer
CTGAGCAC | 0.0183 ± 0.04
CTTGACCC | -0.326 ± 0.035
ATGACCAG | -0.119 ± 0.011
CCACCTCA | 0.229 ± 0.039
AAACTCTT | -0.11 ± 0.032
TGACACCA | 0.427 ± 0.02
AATATAAA | -0.136 ± 0.075
AAGGTTTG | -0.16 ± 0.015
CTCCATCA | 0.123 ± 0.077
CAAGGTAA | 0.00125 ± 0.13
ACACCACT | 0.254 ± 0.012
GGGGTTGA | -0.000915 ± 0.043
CGGTCTTA | -0.0111 ± 0.035
TCACCCGA | 0.0689 ± 0.025
TAGGGTCA | -0.0997 ± 0.066
AACAGCCC | -0.015 ± 0.027
CGGTGACG | 0.179 ± 0.047
GGTCGCAA | 0.205 ± 0.0044
GAAGTCTC | 0.102 ± 0.062
CCTCGCGA | 0.281 ± 0.00058
CTGCGAGA | 0.212 ± 0.035
CACCTTCA | 0.436 ± 0.0071
ACTGTTAG | 0.217 ± 0.017

Sequence | PBM E-score of 8-mer
CAGTGTTA | 0.322 ± 0.0036
ACGTGCTA | 0.417 ± 0.019
AAAAGGTG | 0.442 ± 0.012
CAGGCGTA | -0.0498 ± 0.043
GCCATAAA | -0.0292 ± 0.012
AAGTGTGC | 0.368 ± 0.0052
ATATAGCG | 0.0197 ± 0.053
TCGGTCCA | -0.365 ± 0.015
GCGCGAAA | 0.4397 ± 0.0003
CGTCTTCA | -0.00878 ± 0.0017
ATGGTGGC | 0.271 ± 0.056
CTCCTCAA | -0.204 ± 0.024
TACGCACA | -0.0799 ± 0.0095
ATCACAGA | 0.129 ± 0.011
CATCACAC | 0.4576 ± 0.0032
CGAAAAAA | 0.00041 ± 0.062
GTGTCAAC | 0.466 ± 0.007
CGTTGGTA | -0.0221 ± 0.009
CAGTGTCG | 0.289 ± 0.0095
GTGACGAA | 0.371 ± 0.014
ACAGTGTG | 0.324 ± 0.025
ACGCTAAC | 0.257 ± 0.056
ATGGCAGA | -0.0257 ± 0.063

Sequence | PBM E-score of 8-mer
ATGCGAGA | 0.144 ± 0.02
AGTGTTAC | 0.3946 ± 0.0021
GCGGTTAC | -0.0207 ± 0.021
ATAGCCAA | -0.2 ± 0.05
AGGGTGTG | 0.43 ± 0.027
TCAAATCA | -0.159 ± 0.042
CCACATTA | 0.126 ± 0.0023
AGTGCGTA | 0.146 ± 0.048
CTGGGACA | -0.223 ± 0.073
AGGGTATG | -0.218 ± 0.032
AATGCGCA | -0.0568 ± 0.095
CCTTCTCC | -0.0679 ± 0.015
GCTGACAC | 0.398 ± 0.013
AGAACCCT | -0.229 ± 0.014
AGGAGGTC | -0.247 ± 0.02
AGACTAGG | -0.0553 ± 0.059
AGTTGTCG | 0.309 ± 0.0099
ATGTCACG | 0.262 ± 0.012
GATATACC | -0.114 ± 0.031
AATCTCAT | -0.0261 ± 0.042
ACTTGCGA | 0.386 ± 0.006
CTATAGAA | -0.129 ± 0.058
ATTTAAGC | -0.191 ± 0.065

Sequence | PBM E-score of 8-mer
ACGAAGTG | 0.291 ± 0.018
AGTGTTCC | 0.0364 ± 0.038
ATTTTTGA | -0.289 ± 0.044
ATCTTAAT | -0.171 ± 0.13
ACACTCTG | 0.2899 ± 0.00065
GTCCAATA | -0.21 ± 0.0092
TGTGCGAA | 0.448 ± 0.0066
GCTAACCC | 0.00156 ± 0.0032
GTCTACGA | -0.127 ± 0.013
CACACTGA | 0.2581 ± 0.00048
ATGGGTAC | -0.173 ± 0.035
ATAAACGG | -0.131 ± 0.087
ATGTGCGA | 0.4691 ± 0.0032
CCTTCGGA | -0.0659 ± 0.042
CATCACAA | 0.179 ± 0.006
CAGTGAGA | 0.181 ± 0.028
ACGATAAA | 0.122 ± 0.051
TAGCGCGA | 0.3803 ± 0.0017
AGGAGGTA | -0.0739 ± 0.034
GAGGTGGC | 0.372 ± 0.036
CAGCGGTA | -0.061 ± 0.018
ACTTAAAG | 0.0623 ± 0.041
AGGCGTTA | 0.4486 ± 0.0021

Sequence | PBM E-score of 8-mer
AGGACCGG | -0.31 ± 0.028
CGATTGCC | -0.0231 ± 0.013
GATAACCC | 0.0272 ± 0.031
TCTCACCA | 0.372 ± 0.011
CGGTGTCA | 0.4 ± 0.012
ATCACGAG | 0.167 ± 0.054
AAATCTAG | -0.091 ± 0.019
AAGTTTCT | 0.101 ± 0.091
AGAGGTGA | 0.352 ± 0.015
ATCGCGAG | 0.249 ± 0.0038
ATCACCAG | -0.0506 ± 0.043
GTGTCGAA | 0.38248 ± 9.9e-05
CAAGTGCG | 0.389 ± 0.015
ACTCACAC | 0.4612 ± 0.00083
CGGCGTGA | 0.327 ± 0.0041
CGGTTTGA | -0.1932 ± 0.0019
GCCTCACC | 0.0769 ± 0.049
GCTCCACA | -0.0189 ± 0.02
AAACTACT | 0.0819 ± 0.0066
CTTCCCCC | -0.166 ± 0.07
CGTGCGCA | 0.0827 ± 0.019
ATCGAAAC | -0.0958 ± 0.024
